# In PubChem BioAssay (NCI):
# Compounds without any hit were thinned out: in the full panel of roughly 83,000, 20% have a hit.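 Compound tested at a single concentration for 48 hours in 96-well plates; a percent growth value below 10 was scored as active.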 A number with no mark means an inactive call. Active and inactive are the calls of the source.
# Tested on: SF-268 CNS
# Experiment: NCI-60 one-dose screen, 48 h (100 = growth as untreated, 0 = no growth, -100 = all killed)
# Details: 10 µM unless noted
row,SMILES,growth
1,COC(=O)[C@@H]1CCCN1C(=O)[C@H]1CCCN1C(=O)[C@@H](Cc1c[nH]c2ccccc12)NC(=S)Nc1cc(C(F)(F)F)cc(C(F)(F)F)c1,38%
2,Cc1ccc(F)cc1NC(=O)c1cc(Cl)ccc1Nc1ccccc1,55%
3,CC1=C(C(=O)OCC2CCN(C(=O)OC(C)(C)C)CC2)[C@@H](c2cccc(C#N)c2)C2=C(CC(C)(C)CC2=O)N1,50.5%
4,CCCCCCc1cc2cc(-c3csc(/C=C/c4ccccc4)n3)c(=O)oc2cc1O,17%
5,COc1ccc(Br)c(/C=C2\SC(=Nc3ccc(O)cc3)NC2=O)c1,74%
6,COc1ccc(Cn2c(Br)c3c(c2Br)-c2nc(N)sc2CC3)cc1,45.2%
7,COC(=O)c1cc2c(n1Cc1ccccc1)-c1oncc1CCC2,86.8%
8,CCOC(=O)c1sc(-c2ccc(OS(=O)(=O)c3ccccc3[N+](=O)[O-])c(C=O)c2)nc1C,46.6%
9,Clc1ncccc1Nc1ccc2nnc(-c3ccncc3)n2n1,93.3%
10,O=C1NC(=O)C(=Cc2cn(Cc3cn(Cc4ccc(Cl)cc4Cl)nn3)c3ccccc23)C(=O)N1,84.8%
11,CCCCCCn1c(=N)n(CC(O)COc2cccc(C)c2)c2ccccc21 (centres undefined),-14.2% (active)
12,O=C(Nc1ncc(Cc2cccc(C(F)(F)F)c2)s1)C1COc2ccccc2O1 (centres undefined),87.6%
13,CN1C(=O)N(C)C2C1NN=c1s/c(=C\c3ccc([N+](=O)[O-])cc3)c(=O)n12 (centres undefined),77.1%
14,O=C(c1nc2ccccc2[nH]1)C1C(c2ccc(F)cc2)C2CC3CCCCC3N2[C@@]12C(=O)Nc1ccc(Cl)cc12 (some centres undefined),57%
15,COc1ccc(/C=C/C(=O)c2ccc3cc(OC)c(OC)cc3c2)cc1OC,70.7%
16,O=c1oc2ccc(F)cc2c(=O)n1-c1ccc(Br)cc1F,11.2%
17,COc1cc(/C=C2\CN(S(=O)(=O)c3ccccc3)C/C(=C\c3cc(CN4CCCC4)c(O)c(OC)c3)C2=O)cc(CN2CCCC2)c1O,12.9%
18,CC(C)C[C@H](C(=O)N[C@@H](C)C(N)=O)N1CC=CCN(O)S1(=O)=O,108% [5 µM]
19,CN(C)CCCNCc1ccc(-c2ccc(F)c(Cl)c2)o1,53.3%
20,O=c1oc2ccc(-c3ccc(F)cc3F)cc2c(=O)n1-c1cccc(C(F)(F)F)c1,12.7%

row,SMILES,growth
1,O=C(N=Nc1c(O)[nH]c2ccccc12)c1oc2ccccc2c1CN1CCN(c2ccccc2)CC1,10.8%
2,O=C(Nc1ccc(Br)cc1F)c1cc(F)ccc1O,12.6%
3,COc1cc(NC(=O)CCSc2nc3ccccc3c(=O)n2Cc2ccccc2)cc(OC)c1OC,81.9%
4,O=C(Nc1ccc(I)cc1F)c1cc(F)ccc1O,8.56% (active)
5,COc1nccc2cc3c(=O)n4c(cc5ccccc54)c(=O)n3c12,101%
6,O=C(COc1cc(O)c2c(=O)cc(-c3ccccc3)oc2c1)Nc1ccccc1,91%
7,O=c1oc2ccc(-c3ccc(F)cc3F)cc2c(=O)n1-c1ccc(Cl)c(C(F)(F)F)c1,14.5%
8,CCN1CCN(c2cc(C)c3cc(NC(=O)c4ccc(OC)c(OC)c4)ccc3n2)CC1,50.8%
9,COc1ccc(Cn2c(Br)c3c(c2-c2cc(OC)c(OC)c(OC)c2)CCc2sc(NC(C)=O)nc2-3)cc1,37.1%
10,COc1ccccc1C(=O)O/N=C(\N)Cc1cccc2ccccc12,80.9%
11,O=C(Nc1ccc(Cl)cc1F)c1cc(I)ccc1O,17.1%
12,O=C(O)CCC(=O)c1ccc(C2CCCCCC2)cc1,97.5%
13,CCCCOCc1cc(CN2CCN(C)CC2)c(O)c2ncccc12,47.9%
14,COC(=O)/C(CCC=C(C)C)=C1\[C@@H](OC(C)=O)C[C@@]2(C)[C@H]1C[C@@H](O)[C@H]1[C@@]3(C)CC[C@H](NCc4ccccc4)[C@@H](C)[C@@H]3CC[C@@]12C,64.1%
15,O=C(NC1C(O)OC(CO)C(O)C1O)NS(=O)(=O)c1ccc(Cl)cc1 (centres undefined),98.7%
16,O=C(Nc1ccc(Br)cc1F)c1cc(Cl)ccc1O,2.69% (active)
17,CCOC(=O)c1c(C=O)nc2ccccc2c1/C=C/c1ccc(Cl)cc1,91.2%
18,COc1cccc2cc(N(C)c3nc(C)nc4ccsc34)ccc12,21.7%
19,COc1cc(/C=C/C(=O)c2c(C)nc3ccccc3c2/C=C/c2ccccc2)cc(OC)c1OC,25.9%
